Laboratory results: PubChem BioAssay (NCI)
This is part of a sample that, as a whole, favours compounds with a hit. Of some 83,000 tested, about 20% had one in any assay.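 96-well plates, one dose, 48 hours. Percent growth reported; active if below 10.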 Active and inactive are the calls of the source.

Each molecule was assayed on SK-MEL-2 melanoma (assay: NCI-60 one-dose screen, 48 h (100 = growth as untreated, 0 = no growth, -100 = all killed)). Conditions: 10 µM unless noted.

Compound | growth
COc1ccccc1/C=C/C1=C(C)CCC(c2ccccc2OC)C1C (stereo not given) | -7.95% (active)
COc1cc(OCc2cccc(-c3ccc4c(c3)OCCO4)c2C)cc(OC)c1C=O | 58.3% (inactive)
COc1ccccc1-c1nc2ccc3[nH]ncc3c2c2c1CCCC2 | 99% (inactive)
CC(=O)OCCOc1cc(Cl)c(Cl)cc1Cl | 89.9% (inactive)
CC1(C)CC(=O)C2=C(C1)OC(C(=O)c1ccccc1)C2c1cccc(Oc2ccccc2)c1 (stereo not given) | 25% (inactive)
CC1OC(C(=O)N2CCN(CCO)CC2)CC1COC1CCCCC1 (stereo not given) | 107% [50 µM] (inactive)
COc1ccccc1NC(=O)n1c(=O)cc(C)c2ccc(O)cc21 | 101% (inactive)
COc1ccc2c(c1)C(c1c[nH]c3ccccc13)(c1c[nH]c3ccccc13)CCO2 | 43.6% (inactive)
CC(C)(C)n1cc(-c2ccnc(NCCNS(=O)(=O)c3cccc4ccccc34)c2)c(-c2cccc(O)c2)n1 | 81.7% (inactive)
COc1cc(C2=Nc3c(N)nc(N)nc3NC(c3cccc(Nc4ccnc5cc(C(F)(F)F)ccc45)c3)C2)cc(OC)c1OC (stereo not given) | 88% (inactive)
Nc1nc(=O)n([C@H]2CC=C(CO)O2)cc1F | 102% (inactive)
CS(=O)(=O)c1ccc(/C(=N/NC(N)=S)c2ccc(F)cc2)cc1 | 112% (inactive)
O=c1n(C2OC(CO)C(O)C2O)ccc2nccn12 (stereo not given) | 126% (inactive)
Cc1c(N2CCCCC2)[nH]c2ccccc12 | 119% (inactive)
O=C1CCc2c(sc3[nH]c(=S)n(-c4cc(C(F)(F)F)cc(C(F)(F)F)c4)c(=O)c23)C1 | -31.3% (active)
